In PubChem BioAssay AID1159580 (chemical genetic matrix, 2015):
Hit rate of the full screen: of about 5,500 compounds, about 2,000 (36%) were called active. Not shown: some 18% with an inconclusive outcome. Rule as the data show it: active = normalized growth mostly below about 0.91 (no sharp cut-off); inconclusive = no clear call, values can overlap the other calls; inactive = mostly above about 0.92. The list shows a part of the results.

Test: chemical genetic growth profiling, strain panel (AID 1159580);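 also: tested at 20 µM; growth read once vehicle control cultures reached saturation at 30 °C; 1 = growth at the plate median or of vehicle wells; lower values mean less growth of the strain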
Conditions: growth OD

Measured: normalized growth

COc1cc(O)ccc1C(C)=O
inactive: S. cerevisiae deletion strains, locus YJR043C, strain POL32, hits give low values 0.977 | S. cerevisiae deletion strains, locus YJR066W, strain TOR1, hits give low values 0.957 | S. cerevisiae deletion strains, locus YJR075W, strain HOC1, hits give low values 0.966 | S. cerevisiae deletion strains, locus YKL009W, strain mrt4, hits give low values 0.999 | S. cerevisiae deletion strains, locus YKL068W, hits give low values 0.974 | S. cerevisiae deletion strains, locus YKL085W, strain MDH1 (second series), hits give low values 0.986 | S. cerevisiae deletion strains, locus YKL085W, strain MDH1, hits give low values 0.986 | S. cerevisiae deletion strains, locus YKL160W, strain elf1, hits give low values 1.02 | S. cerevisiae deletion strains, locus YKL190W, strain CNB1, hits give low values 0.995 | S. cerevisiae deletion strains, locus YKR001C, strain vps1, hits give low values 0.975 | S. cerevisiae deletion strains, locus YKR026C, strain gcn3, hits give low values 1.03 | S. cerevisiae deletion strains, locus YKR091W, strain srl3, hits give low values 1.02 | S. cerevisiae deletion strains, locus YLL001W, strain dnm1, hits give low values 1.03 | S. cerevisiae deletion strains, locus YLL026W, hits give low values 1.01 | S. cerevisiae deletion strains, locus YLL041C, strain sdh2, hits give low values 1.01 | S. cerevisiae deletion strains, locus YLR027C, strain aat2, hits give low values 1.01 | S. cerevisiae deletion strains, locus YLR039C, strain RIC1, hits give low values 0.977 | S. cerevisiae deletion strains, locus YLR058C, strain SHM2, hits give low values 0.954 | S. cerevisiae deletion strains, locus YLR102C, strain apc9, hits give low values 0.98 | S. cerevisiae deletion strains, locus YLR113W, strain HOG1, hits give low values 1.01 | S. cerevisiae deletion strains, locus YLR221C, strain rsa3, hits give low values 1.03 | S. cerevisiae deletion strains, locus YLR258W, strain gsy2, hits give low values 1.02 | S. cerevisiae deletion strains, locus YLR262C, strain YPT6 (second series), hits give low values 1.03 | S. cerevisiae deletion strains, locus YLR262C, strain YPT6, hits give low values 0.899 | S. cerevisiae deletion strains, locus YLR268W, strain sec22, hits give low values 1.04 | S. cerevisiae deletion strains, locus YLR320W, strain mms22, hits give low values 1.03 | S. cerevisiae deletion strains, locus YLR330W, strain CHS5, hits give low values 0.991 | S. cerevisiae deletion strains, locus YLR342W, strain FKS1 (second series), hits give low values 1.07 | S. cerevisiae deletion strains, locus YLR342W, strain FKS1, hits give low values 1.03 | S. cerevisiae deletion strains, locus YLR357W, strain rsc2, hits give low values 1.01 | S. cerevisiae deletion strains, locus YLR370C, strain arc18, hits give low values 1.02 | S. cerevisiae deletion strains, locus YLR371W, strain rom2, hits give low values 0.973 | S. cerevisiae deletion strains, locus YLR384C, strain iki3, hits give low values 1.05 | S. cerevisiae deletion strains, locus YLR418C, strain cdc73, hits give low values 0.973 | S. cerevisiae deletion strains, locus YML016C, strain PPZ1, hits give low values 0.989 | S. cerevisiae deletion strains, locus YML032C, strain rad52, hits give low values 0.951 | S. cerevisiae deletion strains, locus YML120C, strain ndi1, hits give low values 1.02 | S. cerevisiae deletion strains, locus YML124C, strain tub3, hits give low values 0.997 | S. cerevisiae deletion strains, locus YMR058W, strain fet3, hits give low values 1.03 | S. cerevisiae deletion strains, locus YMR078C, strain ctf18, hits give low values 0.99 | S. cerevisiae deletion strains, locus YMR125W, strain sto1, hits give low values 1.03 | S. cerevisiae deletion strains, locus YMR129W, hits give low values 1.02 | S. cerevisiae deletion strains, locus YMR205C, strain PFK2, hits give low values 1.04 | S. cerevisiae deletion strains, locus YMR223W, strain ubp8, hits give low values 0.979 | S. cerevisiae deletion strains, locus YMR231W, strain pep5, hits give low values 1.01 | S. cerevisiae deletion strains, locus YMR263W, strain SAP30, hits give low values 0.985 | S. cerevisiae deletion strains, locus YMR307W, strain GAS1, hits give low values 0.997 | S. cerevisiae deletion strains, locus YNL067W, strain RPL9B, hits give low values 0.981 | S. cerevisiae deletion strains, locus YNL071W, strain lat1, hits give low values 1.02 | S. cerevisiae deletion strains, locus YNL153C, strain GIM3, hits give low values 0.961 | S. cerevisiae deletion strains, locus YNL183C, strain NPR1, hits give low values 0.968 | S. cerevisiae deletion strains, locus YNL209W, strain ssb2, hits give low values 1.02 | S. cerevisiae deletion strains, locus YNL233W, strain BNI4, hits give low values 0.975 | S. cerevisiae deletion strains, locus YNL248C, strain rpa49, hits give low values 1.02 | S. cerevisiae deletion strains, locus YNL250W, strain rad50, hits give low values 0.974 | S. cerevisiae deletion strains, locus YNL271C, strain bni1, hits give low values 0.988 | S. cerevisiae deletion strains, locus YNL298W, strain CLA4, hits give low values 0.981 | S. cerevisiae deletion strains, locus YNL307C, strain MCK1, hits give low values 0.992 | S. cerevisiae deletion strains, locus YNL322C, strain KRE1 (second series), hits give low values 1.02 | S. cerevisiae deletion strains, locus YNR049C, strain mso1, hits give low values 1.02 | S. cerevisiae deletion strains, locus YNR052C, strain pop2, hits give low values 0.983 | S. cerevisiae deletion strains, locus YOL012C, strain htz1 1.92 | S. cerevisiae deletion strains, locus YOL147C, strain pex11, hits give low values 1 | S. cerevisiae deletion strains, locus YOR001W, strain rrp6, hits give low values 1.01 | S. cerevisiae deletion strains, locus YOR061W, strain CKA2, hits give low values 0.96 | S. cerevisiae deletion strains, locus YOR069W, strain VPS5, hits give low values 0.999 | S. cerevisiae deletion strains, locus YOR070C, strain gyp1, hits give low values 1.02 | S. cerevisiae deletion strains, locus YOR080W, strain dia2, hits give low values 1.02 | S. cerevisiae deletion strains, locus YOR083W, strain WHI5, hits give low values 1.03 | S. cerevisiae deletion strains, locus YOR106W, strain vam3, hits give low values 1.02 | S. cerevisiae deletion strains, locus YOR136W, strain idh2, hits give low values 0.995 | S. cerevisiae deletion strains, locus YOR144C, strain elg1, hits give low values 0.986 | S. cerevisiae deletion strains, locus YOR184W, strain ser1, hits give low values 0.971 | S. cerevisiae deletion strains, locus YOR231W, strain MKK1, hits give low values 1.02 | S. cerevisiae deletion strains, locus YOR265W, strain rbl2, hits give low values 1.02 | S. cerevisiae deletion strains, locus YOR270C, strain vph1, hits give low values 1.04 | S. cerevisiae deletion strains, locus YOR290C, strain snf2, hits give low values 1.01 | S. cerevisiae deletion strains, locus YOR316C, strain cot1, hits give low values 0.98 | S. cerevisiae deletion strains, locus YPL051W, strain arl3, hits give low values 1.02 | S. cerevisiae deletion strains, locus YPL055C, strain LGE1, hits give low values 0.957 | S. cerevisiae deletion strains, locus YPL078C, strain atp4, hits give low values 1.02 | S. cerevisiae deletion strains, locus YPL106C, strain sse1, hits give low values 1.01 | S. cerevisiae deletion strains, locus YPL240C, strain hsp82, hits give low values 1.01 | S. cerevisiae deletion strains, locus YPL256C, strain CLN2, hits give low values 1.04 | S. cerevisiae deletion strains, locus YPR119W, strain clb2, hits give low values 0.984 | S. cerevisiae deletion strains, locus YPR141C, strain kar3, hits give low values 0.976 | S. cerevisiae deletion strains, locus YPR163C, strain tif3, hits give low values 0.978 | S. cerevisiae deletion strains, locus YPR167C, strain met16, hits give low values 0.983 | S. cerevisiae deletion strains, strain wtn01, hits give low values 1.02 | S. cerevisiae strains, strain wild type, hits give low values 0.997
